# Laboratory results reported in ChEMBL document CHEMBL3988442, “University of Dundee, Small-Polar-MMV Screening Library” (2021).
# Columns and labels:
# [1] = biological target: T1, Aspartate--tRNA(Asp/Asn) ligase (Mycobacterium tuberculosis (strain ATCC 25618 / H37Rv)) (UniProt P9WFW3); assay: Assay for Asp RNA synthetase-1 from Mycobacterium tuberculosis; assay type: functional; set-up: scale not given: direction of the effect not stated beside the values; settings: 30 µM; further: in the data most compounds retested in dose-response had high values
# T1 sequence (whole entry): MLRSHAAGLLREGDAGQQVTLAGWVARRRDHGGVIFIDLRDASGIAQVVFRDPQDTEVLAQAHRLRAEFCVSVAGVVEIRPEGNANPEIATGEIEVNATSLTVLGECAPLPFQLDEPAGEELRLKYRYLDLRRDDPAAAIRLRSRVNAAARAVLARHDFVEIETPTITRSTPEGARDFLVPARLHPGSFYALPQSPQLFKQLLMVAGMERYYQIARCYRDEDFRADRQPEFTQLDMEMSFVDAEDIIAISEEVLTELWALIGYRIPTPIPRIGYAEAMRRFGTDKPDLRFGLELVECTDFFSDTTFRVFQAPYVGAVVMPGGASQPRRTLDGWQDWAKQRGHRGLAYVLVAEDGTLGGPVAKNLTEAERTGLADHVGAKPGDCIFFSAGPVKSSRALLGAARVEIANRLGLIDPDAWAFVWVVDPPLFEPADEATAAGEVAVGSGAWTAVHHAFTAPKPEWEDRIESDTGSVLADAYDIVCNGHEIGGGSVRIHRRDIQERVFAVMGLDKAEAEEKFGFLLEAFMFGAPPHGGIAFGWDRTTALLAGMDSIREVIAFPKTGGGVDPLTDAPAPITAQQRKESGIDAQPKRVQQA
# [2] = biological target: Shiga toxin 2 (Escherichia coli O157:H7) (UniProt P09385+P09386); assay: E. coli 0.157:H7 Shiga Toxin SOP - stx2 screening assay; assay type: functional; set-up: scale not given: direction of the effect not stated beside the values; settings: 30 µM
SMILES,Percent Effect [1],Percent Effect [2]
Cc1nc(-c2ccsc2)ccc1C(=O)NCCC(=O)N1CCCC1,0.0333%,-18.4%
CC(NC(=O)N1CCN(c2ccccc2)CC1)c1nncn1C (centres undefined),1.07%,-28.9%
COc1ccccc1CC(=O)NS(C)(=O)=O,-7.77%,0.472%
COCCN(C)C[C@@H]1CCC[C@@H]2CN(c3cc(OC)ncn3)C[C@@H]21,1.66%,2.29%
COc1ccc(C(=O)N2CCC(Nc3ccc(C)nn3)CC2)c(F)c1,4.79%,-6.61%
COc1cc(CNC2CCc3nc(C)nn3C2)cc2c1OCCO2 (centres undefined),-2.19%,-2.67%
CC(C)S(=O)(=O)c1nnc(CCNC(=O)OC(C)(C)C)o1,2.85%,-59.2%
CN(C)c1ncccc1CNC(=O)N1CCCC1CN1CCCCC1 (centres undefined),-2.19%,-17.9%
CN1CCCC1CNC(=O)CCCOc1ccc(F)cc1 (centres undefined),-1.43%,1.57%
CS(=O)(=O)NC[C@]12COC[C@H]1CN(C(=O)Cc1ccccc1F)C2,6.16%,-11.5%
CCO[C@@H]1CCN(C(=O)c2cscn2)[C@@H]1Cc1cnn(C)c1,-2.13%,1.75%
CN1CCN(Cc2cn3c(n2)CN(C(=O)N2CCOCC2)CC3)CC1,5.44%,-16.4%
COCC(NC(=O)c1cnn(C)c1)c1cccc(C(F)(F)F)c1 (centres undefined),-1.9%,-12.8%
CC(=O)N1CCCn2nc(CNS(=O)(=O)c3cc(C)cs3)cc2C1,1.67%,5.82%
O=C(Nc1ccc(F)c(Br)c1)N1CCCC1,4.74%,-23.1%
O=C(NCCn1ccc(-c2ccccn2)n1)c1ccncc1,-6.73%,-58.6%
CN1CCC(CCNC(=O)c2ccc(N(C)S(C)(=O)=O)cc2Cl)CC1,1.1%,-50.8%
